High-throughput results (PubChem)
In the library only some 5.6% were active in any assay of this set; here they are far more common.
PfGluPho inh = PfG6PD (Plasmodium falciparum) enzyme inhibition; 350,000 compounds, 0.78% hits; inhibition, % at 20 µM; PfGluPho enzyme, NADPH resazurin-diaphorase fluorescence;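 active means inhibition reaching at least a set limit at 20 µM in the primary screen, cut at about 59% in these data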
PHOSPHO1 block = blocks human PHOSPHO1 phosphatase activity. recombinant PHOSPHO1, absorbance phosphatase assay. inhibition, % at 13.3 µM. 290,000 compounds, 1.1% hits. Q8TCT1; in the data active means inhibition above about 60%
Target sequence (Q8TCT1 whole entry, looked up): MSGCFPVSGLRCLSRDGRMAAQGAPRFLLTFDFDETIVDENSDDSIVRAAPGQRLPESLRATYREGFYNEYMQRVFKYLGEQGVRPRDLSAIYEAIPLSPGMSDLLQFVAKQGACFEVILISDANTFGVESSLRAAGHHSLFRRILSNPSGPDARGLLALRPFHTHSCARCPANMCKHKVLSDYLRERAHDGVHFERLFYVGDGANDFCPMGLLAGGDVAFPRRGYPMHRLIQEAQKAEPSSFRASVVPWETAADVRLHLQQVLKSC
ALR inh = inhibitors of human sulfhydryl oxidase ALR; P55789; purified ALR, DTT oxidation, H2O2 HRP-luminol luminescence; inhibition, % (concentration not given with the values); 290,000 compounds, 3.8% hits; AID 485317;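 active means mean replicate inhibition above about 79%, with every replicate also reaching it, limit read from the data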
Target sequence (P55789 whole entry, looked up): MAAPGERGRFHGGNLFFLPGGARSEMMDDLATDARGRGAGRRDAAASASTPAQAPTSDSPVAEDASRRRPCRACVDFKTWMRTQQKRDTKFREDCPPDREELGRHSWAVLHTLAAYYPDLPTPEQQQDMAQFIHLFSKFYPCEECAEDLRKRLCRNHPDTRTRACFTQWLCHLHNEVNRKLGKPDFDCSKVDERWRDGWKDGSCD
PfM18AAP inh = blocks P. falciparum M18 aspartyl aminopeptidase | recombinant PfM18AAP, H-Glu-NHMec fluorogenic cleavage | inhibition, % at 7.35 µM | 290,000 compounds, 1.2% hits | AID 1822;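 active means inhibition above the campaign mean inhibition over all tested compounds plus 3 SD, cut at about 28% in these data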
Cardio protect = protects H9c2 cardiomyocytes from peroxide injury. H2O2 injury protection, ATPLite, 2 h. protection from H2O2 cell death, % at 20 µM. 360,000 compounds, 0.63% hits;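 active means compounds giving at least 50% protection of heart cells from peroxide-induced death in the single-dose screen, raw or plate-pattern-corrected value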
PfGluPho conf = PfG6PD inhibition, single-dose confirmed; inhibition, % at 20 µM; recombinant PfGluPho, NADPH-diaphorase-resazurin fluorescence; 2,400 compounds, 34% hits; AID 504753; shares compounds with PfGluPho inh;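 active means inhibition of at least 50% at 20 µM in any single replicate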
Diaphorase 10uM = inhibits diaphorase or oxidizes, flagging false PfG6PD hits | diaphorase-coupled resazurin reduction, fluorescence, NADPH 10 uM | shares compounds with PfGluPho inh | 820 compounds, 39% hits | AID 504862 | inhibition, % at 20 µM;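 active means average inhibition reaching 50% or more with the compound at 20 µM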;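 further: resorufin red fluorescence formed as diaphorase reduces resazurin using NADPH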
Diaphorase 30uM = counter-screen for P. falciparum G6PD inhibitors: diaphorase inhibitors, oxidizers; Diaphorase/resazurin coupled assay, resorufin fluorescence, 30 uM NADPH; inhibition, % at 20 µM; 820 compounds, 29% hits; shares compounds with PfGluPho inh;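 active means inhibition averaging 50% or more, tested at 20 µM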
Each line names hits and unclear results; the compound was inactive in the other large screens (follow-up assays come after a bar, where shown).

COC(=O)c1ccccc1NC1=C/C(=N\S(=O)(=O)c2cccs2)c2ccccc2C1=O	PfGluPho inh 101.0 | PfGluPho conf 66.7 | Diaphorase 10uM inactive | Diaphorase 30uM inactive
CCCn1cc(S(=O)(=O)CC(=O)Nc2ccc(OC)cc2OC)c2ccccc21	PfGluPho inh 67.2 | PfGluPho conf 68.0 | Diaphorase 10uM inactive | Diaphorase 30uM inactive
O=S(=O)(/N=S1\CC=CCN1S(=O)(=O)c1ccccc1)c1ccccc1 (stereo not given)	PfGluPho inh 63.9 (no result: PHOSPHO1 block, ALR inh, PfM18AAP inh) | PfGluPho conf inactive
COc1ccc(CC(=O)OCC(=O)N2CCCc3ccccc32)cc1OC	none (no result: PHOSPHO1 block, PfM18AAP inh)
Cc1ccc(S(=O)c2ccc([N+](=O)[O-])c3nonc23)cc1 (stereo not given)	PfGluPho inh 117.1 (no result: PHOSPHO1 block, ALR inh, PfM18AAP inh) | PfGluPho conf 102.8 | Diaphorase 10uM inactive | Diaphorase 30uM inactive
CCNC(=S)N/N=C/c1cn(Cc2ccc(F)cc2)c2ccccc12	none
O=C(CN1CCN(c2ccc(O)cc2)CC1)NCC(=O)Nc1ccc(F)c(F)c1F	PfGluPho inh 67.0, ALR inh 92.5 (no result: PHOSPHO1 block, PfM18AAP inh) | PfGluPho conf inactive
CC(C)CCCC(C)NC(=O)c1cc(S(=O)(=O)N2CCCCC2)ccc1N1CCOCC1 (stereo not given)	none (no result: PHOSPHO1 block, ALR inh, PfM18AAP inh)
O=C(Nc1sc2c(c1C(=O)O)CCC2)c1ccc(F)cc1	PfGluPho inh 91 | PfGluPho conf 54 | Diaphorase 10uM inactive | Diaphorase 30uM inactive
Cc1ccc(CNC(=O)c2ccc(F)c(S(=O)(=O)N3CCOCC3)c2)cc1	none (no result: PHOSPHO1 block, ALR inh, PfM18AAP inh)
O=C(Nc1ccc(N2CCN(C(=O)c3ccco3)CC2)c(Cl)c1)c1cc2ccccc2o1	PfGluPho inh 90 | PfGluPho conf 43 | Diaphorase 10uM inactive | Diaphorase 30uM inactive
O=S(=O)(c1cccs1)N1CN(Cc2ccco2)c2nc3ccccc3nc21	PfGluPho inh 92.7 | PfGluPho conf inactive
Cc1ccc(NC(=O)c2cc(C)n(-c3ccccc3)c2C)cc1	PfGluPho inh 95 | PfGluPho conf 53 | Diaphorase 10uM 53 | Diaphorase 30uM inactive
Cc1[nH]c2ccccc2c1CCO	none
O=C1CCCC(O)=C1C(C#Cc1ccccc1)C1=C(O)CCCC1=O	PfGluPho inh 64 | PfGluPho conf inactive
CCOC(=O)c1c(NC(=O)C(Sc2ccccc2)c2ccccc2)sc(C(N)=O)c1C (stereo not given)	PfGluPho inh 61 | PfGluPho conf inactive
O=C(O)C(Cc1ccccc1)N1C(=O)CCC1=O (stereo not given)	none (no result: ALR inh)
O=C(NNC(=O)c1ccc(Br)s1)c1csc(N2CCOCC2)n1	none (no result: PHOSPHO1 block, ALR inh, PfM18AAP inh)
CCOc1ncccc1C(=O)Nc1cc(S(=O)(=O)N2CCCCC2)ccc1OC	none (no result: PHOSPHO1 block, ALR inh, PfM18AAP inh)
COc1cc(C(=O)Nc2cccc3ncccc23)cc(OC)c1OC	none (no result: ALR inh)
Nc1cc(-c2cccc([N+](=O)[O-])c2)[nH]n1	none
Cc1ccc(NC(=O)COc2ccccc2)c(NC(=O)c2ccco2)c1	none
COc1ccc(N2CCN(C(=O)CCc3c[nH]c4ccccc34)CC2)cc1	none
COc1cc2c(cc1OC)CN(c1ccc(F)cc1[N+](=O)[O-])CC2	none
N#Cc1ccccc1S(=O)(=O)N1CCN(c2cnccn2)CC1	none
COc1ccc(NC(=O)N(C)C[C@H]2Oc3ccc(NS(=O)(=O)c4cccs4)cc3C(=O)N([C@@H](C)CO)C[C@@H]2C)cc1	none (no result: PHOSPHO1 block, PfM18AAP inh)
CCOC(=O)CN1CC(C)(C)N(CC(=O)OCC)CC1(C)C	none (no result: PHOSPHO1 block, ALR inh, PfM18AAP inh)
CCOc1ccc2c(c1)C(=O)C(=O)N2CC1COc2ccccc2O1 (stereo not given)	PfGluPho inh 62.9 (no result: ALR inh) | PfGluPho conf inactive
CCCc1sc(N/N=C/c2ccccn2)nc1-c1ccc(F)cc1	none
COc1ccc([N+](=O)[O-])cc1COc1cc(C)cc2oc(=O)cc(-c3ccccc3)c12	PfGluPho inh 86 | PfGluPho conf inactive
O=C(NCCO)c1ccc2nc(-c3ccco3)c(-c3ccco3)nc2c1	PfGluPho inh 72, PHOSPHO1 block 74 | PfGluPho conf inactive
CC1(C(=O)NS(=O)(=O)c2ccc(Cl)s2)CCN1C(=O)C1(c2ccc(Cl)cc2)CCC1 (stereo not given)	none (no result: PfGluPho inh, PHOSPHO1 block, ALR inh, PfM18AAP inh)
COc1cccc(NC(=O)c2cnn(-c3ccccc3)c2C)c1	PfGluPho inh 63.4 | PfGluPho conf inactive
N#Cc1c(NC(=O)COC(=O)c2ccc(O)cc2O)sc2c1CCC2	none (no result: PHOSPHO1 block, PfM18AAP inh)
[O-][N+](=Cc1ccccc1)c1ccc(Cl)cc1	PfGluPho inh 87 (no result: PHOSPHO1 block, ALR inh, PfM18AAP inh) | PfGluPho conf 92 | Diaphorase 10uM 62 | Diaphorase 30uM inactive
COc1ccc(S(=O)(=O)Nc2c(C(=O)O)[nH]c3ccc(OC)cc23)c(OC)c1	PfGluPho inh 67 | PfGluPho conf inactive
Oc1c(N=Nc2ccccc2)sc2ccccc12	PfGluPho inh 60.2 | PfGluPho conf inactive
CCCCCn1c(-c2ccco2)nc2nc3ccccc3nc21	PfGluPho inh 63.6 (no result: ALR inh) | PfGluPho conf inactive
CCCCn1c(N)c(N(CC(C)C)C(=O)C2CC(=O)N(Cc3ccco3)C2)c(=O)[nH]c1=O (stereo not given)	none
CN(C)Cc1c(O)ccc2[nH]cnc12	none
CC[C@@]1(c2ccccc2OC)C(=O)N(C(=O)OC)N1C(=O)OC	none (no result: ALR inh)
CCN(C(=O)COc1cccc2cccnc12)C1CCS(=O)(=O)C1 (stereo not given)	none
O=S1(=O)NC(=NCCOCCO)c2ccccc21	none
O=C(O)c1ccc(-c2ccc(/C=N/Nc3ccc([N+](=O)[O-])cc3)o2)cc1	PfGluPho inh 71 | PfGluPho conf inactive
CCN1CCCC1CNC(=O)c1ccc2c(c1)NC(=O)/C(=C\c1ccc(OC)c(OC)c1)S2 (stereo not given)	none
Cc1ccc2cccc(S(=O)(=O)N3CCCc4ccccc43)c2n1	PfGluPho inh 67 | PfGluPho conf inactive
COCC(=O)N1CCC(Oc2ccc(C(=O)NCc3cc(C)n(C)n3)cc2)CC1	none
COc1ccc(C(=O)Nc2cc(C)c(NC(=O)c3ccccn3)cn2)cc1	PfGluPho inh 66.9 (no result: ALR inh) | PfGluPho conf inactive
O=C1CC2(CCN(C(=O)COc3ccc(Cl)cc3)CC2)Oc2ccccc21	none (no result: PHOSPHO1 block, PfM18AAP inh)
N=C1/C(=C/c2cccn2CCOc2ccccc2)C(=O)N=C2SC=C(c3ccccc3)N12	PfGluPho inh 64.7 | PfGluPho conf inactive
CC(C)c1ccc(C(=O)OCC(=O)NC2CCCC2)cc1	none (no result: ALR inh)
Nc1ncc([N+](=O)[O-])cc1S(=O)(=O)c1ccccc1	none (no result: PHOSPHO1 block, PfM18AAP inh)
COc1cc(N2C(=O)C=CC2=O)ccc1N1C(=O)C=CC1=O	PfGluPho inh 120.9 (no result: PHOSPHO1 block, ALR inh, PfM18AAP inh) | PfGluPho conf 105.3 | Diaphorase 10uM inactive | Diaphorase 30uM inactive
COc1ccc(Nc2nc(-c3ccccc3)c(C(=O)Nc3cccnc3)s2)cc1	PfGluPho inh 65 | PfGluPho conf inactive
CCCn1c(/C=C/c2ccccc2)nc2ccccc21	PfGluPho inh 59.2 | PfGluPho conf inactive
